From the supplement of paper PMC3334620
The full ranking holds about 33,000 sequences; the median of “E-score (-0.5 to 0.5)” is about -0.012, and the highest 2% start at about 0.29. Shown is part of a subset that was picked to be rich in the highest values.

biological target: T1, Ybr033w (UniProt P38073); assay: PBM E-score (8-mer binding enrichment) (E-score (-0.5 to 0.5)); higher = stronger / more preferred TF binding; details: protein concentration: 200 nM; construct: GST-full length
T1 sequence: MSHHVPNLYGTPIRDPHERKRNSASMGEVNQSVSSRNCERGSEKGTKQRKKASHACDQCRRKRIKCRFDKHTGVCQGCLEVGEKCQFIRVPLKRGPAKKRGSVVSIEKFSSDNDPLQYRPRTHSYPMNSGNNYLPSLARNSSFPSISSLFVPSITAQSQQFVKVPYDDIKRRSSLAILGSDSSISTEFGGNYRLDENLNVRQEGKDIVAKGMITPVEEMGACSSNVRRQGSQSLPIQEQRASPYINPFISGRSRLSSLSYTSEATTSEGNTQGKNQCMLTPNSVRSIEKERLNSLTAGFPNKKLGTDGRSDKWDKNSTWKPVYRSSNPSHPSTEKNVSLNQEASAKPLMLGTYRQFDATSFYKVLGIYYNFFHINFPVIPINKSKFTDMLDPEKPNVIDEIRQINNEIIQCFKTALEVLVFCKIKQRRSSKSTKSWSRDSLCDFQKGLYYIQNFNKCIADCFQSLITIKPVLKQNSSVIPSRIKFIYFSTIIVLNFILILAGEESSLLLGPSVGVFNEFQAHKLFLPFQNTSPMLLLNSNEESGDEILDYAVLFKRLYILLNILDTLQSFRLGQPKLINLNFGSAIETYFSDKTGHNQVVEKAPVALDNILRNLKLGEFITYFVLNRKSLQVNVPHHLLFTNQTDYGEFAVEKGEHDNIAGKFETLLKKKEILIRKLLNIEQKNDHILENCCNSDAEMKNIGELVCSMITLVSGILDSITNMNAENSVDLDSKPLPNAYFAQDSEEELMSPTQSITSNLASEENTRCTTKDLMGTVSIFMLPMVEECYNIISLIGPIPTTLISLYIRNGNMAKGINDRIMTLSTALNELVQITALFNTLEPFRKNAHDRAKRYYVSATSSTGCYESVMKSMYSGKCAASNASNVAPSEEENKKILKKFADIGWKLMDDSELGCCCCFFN
How it was run: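 Universal all-10-mer Agilent arrays, fresh or stripped once, were converted to double-stranded form by primer extension. GST-tagged yeast transcription factors from PURExpress in vitro transcription/translation, full-length or DNA-binding domain only, were applied at about 100-200 nM and detected with fluorescent anti-GST. After masliner normalisation, the Universal PBM Analysis Suite scored each ungapped eight-base word together with its reverse complement by E-score.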

Row | Sequence | PBM E-score
1 | ATAATACG | 0.187
2 | TAATTAAA | 0.276
3 | AATTAAAT | 0.276
4 | ACAACCAC | 0.0628
5 | CACTCGCA | -0.00609
6 | ATAGTAAC | 0.116
7 | CCGAAATC | 0.0136
8 | GAGGAACA | 0.171
9 | GAACAATA | 0.412
10 | TACGGGGA | -0.183
11 | TATTAAGA | 0.168
12 | TAATTATA | 0.382
13 | AAAAGTTG | 0.133
14 | CGAAGAAA | 0.156
15 | CGATCTAC | -0.0159
16 | AGATTTTC | 0.322
17 | ATTTTCCA | 0.361
18 | AATAGTGT | 0.289
19 | ATATCCAT | 0.196
20 | AATAACCC | 0.203
21 | AATATCAG | 0.299
22 | AAAAAGTA | 0.283
23 | CAGTTTGA | 0.206
24 | CAGGAGGC | -0.202
25 | CAATAATC | 0.171

Row | Sequence | PBM E-score
26 | CAATTTTA | 0.217
27 | GACTGCAC | -0.221
28 | CATCTTCC | 0.0897
29 | ATTTATTC | 0.361
30 | AGCCAGGG | -0.362
31 | CATAAATC | 0.146
32 | CATTGAAA | 0.29
33 | AAGTTTAG | 0.128
34 | CCACGAGG | -0.0481
35 | ACTTTGGA | 0.156
36 | ATTGAAAC | 0.164
37 | AACAAATA | 0.285
38 | AGGAAGAC | -0.214
39 | CGAAATAA | 0.264
40 | CCTGTAGC | -0.353
41 | CTCTATCA | -0.0434
42 | CTTCGTAC | -0.103
43 | ATAAGGAA | 0.0859
44 | ATATTTAA | 0.372
45 | CACGACAA | -0.0495
46 | AGTATTCC | 0.161
47 | CAATATCA | 0.171
48 | AAATTTCG | 0.139
49 | AAATTACT | 0.333
50 | AATAAAGT | 0.265

Row | Sequence | PBM E-score
51 | AAGTATAA | 0.152
52 | ACGTTCTA | -0.0975
53 | CTGATTAA | 0.22
54 | CGGGATTA | 0.312
55 | CTAATTTC | 0.181
56 | GATTATAA | 0.172
57 | ACCAGCAC | -0.0392
58 | CCTACCGC | -0.292
59 | ATGACTGG | -0.17
60 | CGTGTGAG | -0.225
61 | AAAATCAG | 0.188
62 | CATCGAGC | -0.0235
63 | GATAAAGA | 0.154
64 | ATCGTTCC | -0.196
65 | CGCTTATC | -0.00322
66 | CCTCGTAA | -0.0544
67 | AGTTGGAT | 0.288
68 | CCGCCTGA | -0.172
69 | CGGAAATA | 0.433
70 | ACACGTGT | -0.0649
71 | AAATGGCA | 0.101
72 | AGGCAAAA | 0.222
73 | CGATAAAC | -0.148
74 | AAAACTAA | 0.328
75 | CCCTTTCA | -0.19

Row | Sequence | PBM E-score
76 | GAAATCCA | 0.108
77 | TCAGAGCA | -0.114
78 | GATATTCC | 0.417
79 | AACTACTG | 0.126
80 | ATAATCTG | 0.117
81 | CATGATCC | 0.0454
82 | TAGATTGA | 0.233
83 | ATCGAATC | 0.0745
84 | AAGATCCG | -0.0767
85 | AAAGAGCC | -0.112
86 | CCAAAATA | 0.182
87 | ATCATTAA | 0.313
88 | GTACCATA | 0.00958
89 | ATAATAAA | 0.366
90 | ACTACTAC | 0.153
91 | CCGAATAC | 0.105
92 | GGGAATAA | 0.355
93 | CACGAGTA | 0.0368
94 | AAAAGAAA | 0.179
95 | TCCAACGA | -0.0709
96 | GTCCGGAA | 0.19
97 | CAGTAATC | -0.0846
98 | GGGTAAGA | -0.154
99 | CAGATAAA | 0.194
100 | TAACCTCA | 0.0768

Row | Sequence | PBM E-score
101 | CCCATCCC | -0.23
102 | TGCTACAA | 0.161
103 | AGATTGAC | 0.0305
104 | ACCTGCGG | -0.146
105 | CAAACTTA | 0.191
106 | AATATCGG | 0.198
107 | AAAGTTGG | 0.0498
108 | GGGTGAGA | -0.224
109 | ATTAATAC | 0.306
110 | GAATATAA | 0.131
111 | CAATTTCA | 0.0349
112 | GAATATCC | 0.227
113 | GCGGAATA | 0.293
114 | AGCCTCTA | -0.114
115 | AAGAATGC | 0.142
116 | CTGTTCCA | 0.0353
117 | TGGGAAAA | 0.316
118 | TTATATAA | 0.411
119 | CAGTGAAA | 0.126
120 | CCTGAGCA | -0.075
121 | CACATCAA | 0.127
122 | ATCTTGAA | 0.187
123 | AATAATTC | 0.386
124 | TAACCAAA | 0.186
125 | GGCTGAGA | -0.171

Row | Sequence | PBM E-score
126 | CACATATA | 0.0859
127 | ATGCGTGG | -0.346
128 | ACGGGCTA | -0.252
129 | ATATCTTC | 0.218
130 | ACATTCCC | 0.0614
131 | AGTTGGAG | -0.0321
132 | GGATAAGA | -0.0485
133 | CCACTTCA | -0.0798
134 | AAGTAATT | 0.331
135 | AAATAACA | 0.11
136 | TTGGGAAA | 0.294
137 | ATCAATTA | 0.365
138 | GATTTACA | 0.297
139 | AAATTCCA | 0.258
140 | GAAAAAAC | 0.265
141 | ATGTGGCG | -0.018
142 | ACATAATA | 0.247
143 | AATTCTCA | 0.204
144 | GGGGAACA | 0.00453
145 | ACCATCGG | -0.118
146 | GAGACACC | -0.216
147 | AAACAATA | 0.196
148 | CACAGAGC | -0.121
149 | GGTGAATA | 0.127
150 | CAAATAAC | 0.214

Row | Sequence | PBM E-score
151 | AGATTAAC | 0.199
152 | CTAACGAA | 0.0607
153 | ATGGCAAG | -0.0226
154 | AAACTTAT | 0.379
155 | AATAATCA | 0.234
156 | CTTTCTCC | -0.103
157 | ATTATCCA | 0.341
158 | GAATTTCC | 0.343
159 | AAAACTTA | 0.362
160 | GACATCAA | 0.0415
161 | AGTTTTCC | 0.216
162 | ACATTAAA | 0.225
163 | CCTAGGAC | -0.087
164 | AAATACTA | 0.224
165 | GGGAATCA | 0.0407
166 | TGATAACA | 0.176
167 | ACATGATA | 0.32
168 | GTTTATTA | 0.276
169 | CTGGCCTA | -0.0592
170 | ATAATGAA | 0.331
171 | CATAATTA | 0.284
172 | AATGATCA | 0.0742
173 | AAATATCC | 0.273
